Assay results taken from PubChem BioAssay AID1001 (Sanford-Burnham Center for Chemical Genomics, 2008).
Among all 200,000 compounds or so, about 50 (0.03%) were called active. Only a selection was taken, and actives are over-represented in it overall. Potency and affinity values are given separately. Values without a mark were called inactive. No rule for the calls is given here.

biological target: Alkaline phosphatase, tissue-nonspecific isozyme (Homo sapiens) (UniProt P05186); assay: stimulation of alkaline phosphatase TNAP activity – biochemical, luminescent, no phosphate acceptor, uHTS, primary screen (AID 1001); details: purified TNAP, luminescent activation assay, at 20 µM, stronger effect = higher value
Sequence (P05186 whole entry, looked up): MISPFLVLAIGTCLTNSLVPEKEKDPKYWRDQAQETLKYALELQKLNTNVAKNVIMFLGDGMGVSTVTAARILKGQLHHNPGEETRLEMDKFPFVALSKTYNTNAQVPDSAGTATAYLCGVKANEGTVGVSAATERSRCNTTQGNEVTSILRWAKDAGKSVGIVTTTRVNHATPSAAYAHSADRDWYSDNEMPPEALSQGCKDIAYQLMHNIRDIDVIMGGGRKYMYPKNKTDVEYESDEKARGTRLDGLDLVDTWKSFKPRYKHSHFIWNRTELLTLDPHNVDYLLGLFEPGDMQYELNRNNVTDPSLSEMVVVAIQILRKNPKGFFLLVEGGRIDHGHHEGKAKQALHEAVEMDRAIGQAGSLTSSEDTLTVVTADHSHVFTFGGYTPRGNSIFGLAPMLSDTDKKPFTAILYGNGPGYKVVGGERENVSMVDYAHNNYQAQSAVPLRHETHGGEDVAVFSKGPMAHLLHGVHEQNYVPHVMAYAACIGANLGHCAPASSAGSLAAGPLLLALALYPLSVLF

Compound | activation fold
COc1ccc(-n2cc(CNCCc3cscn3)c(-c3ccccc3Cl)n2)cc1 | 1.1
CC(C)N1CCC2(CC1)C(C#N)=C(N)NC(S)=C2C#N | 5.8 (active)
Cc1ccc2nc(-c3ccccc3)c(CN3CCN(c4ccccc4F)CC3)n2c1 | 1.1
CCOC(=O)N1CCC(NC(=O)CSc2cc(=O)n(CC)c3ccccc23)CC1 | 1.2
CC(C)C(OC(=O)C1=Cc2ccccc2OC1)C(=O)NC1CCCC1 (configuration not stated) | 1.2
COc1ccc(NC(=O)CC2C(=O)N(Cc3cccs3)C(=S)N2C(C)C)cc1 (configuration not stated) | 1.1
Cc1cccc2sc(NC(=O)CN(C)S(=O)(=O)c3ccc(Br)s3)nc12 | 1
CCOC(=O)c1csc(Nc2nc3ccc(F)cc3s2)n1 | 1.1
Cc1ccc(S(=O)(=O)NNC(=O)C(=O)NNc2ccccn2)cc1 | 2.9
CC(=O)Nc1ccc(S(=O)(=O)NCc2ccccn2)cc1 | 1.1
Cc1ccc(CC(=O)Nc2nc3ccccc3s2)cc1 | 1
O=C(COc1ccc(Cl)cc1)NCc1nnc(SCC(=O)NCCc2ccccc2)o1 | 1.1
COc1ccc2nc(C)cc(SCC(=O)NNC(=O)COc3cccc4ccccc34)c2c1 | 2.1
Cc1cc(NC(=O)CCC(=O)N(Cc2ccco2)C(C(=O)NC2CCCCC2)c2cccs2)no1 (configuration not stated) | 1.1
CCn1c(CNc2ccc(C(=O)O)cc2)nc2ccccc21 | 1.1
Cc1cc(C)cc(CC(Cc2nc3ccccc3[nH]2)c2nc3ccccc3[nH]2)c1 (configuration not stated) | 1.6
CN(CCO)C(=O)CCC(=O)Nc1ccc(S(N)(=O)=O)cc1 | 1.1
O=C(NCCCn1ccnc1)/C(=C\c1cccnc1)NC(=O)c1ccccc1F | 1
CCc1ccc2oc(-c3ccc(OC)cc3)cc(=Nc3c(C)n(C)n(-c4ccccc4)c3=O)c2c1 | 0.9
OCCNc1ncnc2c1c(-c1ccccc1)c(-c1ccccc1)n2Cc1ccco1 | 1.1
O=S1(=O)NC2CCCCCN2c2ccc(F)cc21 (configuration not stated) | 1.1
COc1ccc(NC(=S)N2CCCC2c2ccc(OC)c(OC)c2)cc1 (configuration not stated) | 0.9
CCOC(=O)CSc1nnc(NCC(=O)OC(C)C)c(=O)[nH]1 | 1.2
Cc1ccccc1NC(=O)c1ccc(S(=O)(=O)C(F)F)cc1 | 1.1
COc1ccc(C(CNC(=O)CN2C(=O)NC3(CC(C)CC(C)(C)C3)C2=O)N2CCOCC2)cc1 (configuration not stated) | 1.2
Clc1ccc(-c2nc3ccccn3c2CN2CCCCC2)cc1 | 1.1

Compound | activation fold
C/C(=N\NC(=O)c1nn(C)cc1Cl)c1ccncc1 | 1.2
Cc1ccc(/C=N/NC(=O)c2nn(C)cc2Cl)cc1 | 1.1
COc1ccc(C2C(C(=O)OC3CCCCC3)=C(C)Nc3nnnn32)c(OC)c1OC (configuration not stated) | 1
O=C(OCC1O[C@@H](OC(=O)c2cc(O)c(O)c(O)c2)[C@@H](OC(=O)c2cc(O)c(O)c(O)c2)[C@@H](OC(=O)c2cc(O)c(O)c(O)c2)[C@@H]1OC(=O)c1cc(O)c(O)c(O)c1)c1cc(O)c(O)c(O)c1 (some centres not stated) | 3 (active)
CCCCCC(=O)NNC(=O)c1ccc(F)cc1 | 1
Cc1cccc(C)c1NC(=O)C1(N(C(=O)c2ccccn2)c2ccc(O)cc2)CCCCC1 | 1
Cn1c(=O)c2c(ncn2CC(=O)N/N=C/c2ccco2)n(C)c1=O | 1.1
COCc1nnc(NC(=O)c2ccc(OC)cc2OC)s1 | 1.1
COc1ccc(S(=O)(=O)Nc2ccccc2C)cc1 | 1
O=C(CCC(=O)Nc1ccc(Cl)cc1Cl)NNC(=O)Nc1ccccc1 | 1.3
Cc1cc2cc3c(cc2nc1SCC(=O)O)CCC3 | 1
CCOc1cc(-n2cnnn2)c(OCC)cc1NC(=O)c1cnccn1 | 1.1
Cn1cccc1C(=O)C(=O)Nc1ccccc1C(F)(F)F | 1.2
COc1nc(-c2cnccn2)sc1C | 1.1
CCOc1ccc(N(C(=O)c2cnsn2)C(C(=O)NC2CCCCC2)c2ccncc2)cc1 (configuration not stated) | 1.2
CC[n+]1c(/C=C/C=C/N(C(C)=O)c2ccccc2)sc2ccccc21 | 0.7
COC(=O)NNC(=O)c1ccc(C(C)(C)C)cc1 | 1.1
O=C1N(CCCN2C(=O)C3(OCCO3)c3ccccc32)c2ccccc2C12OCCO2 | 1
CC(C)CCN1CC(O)=C(c2nc3ccccc3[nH]2)C1=N | 2
CC1CCN(Cc2nc(Cl)c3c4c(sc3n2)CCC4)CC1 | 1
Cc1sc(NC(=O)CSc2nnc(COc3ccc(Cl)cc3)n2C)c(C#N)c1C | 1.1
COc1cccc(OCCOCCNCCO)c1 | 1.1
Cc1cc(Cl)ccc1OCC(=O)NCCOC(=O)Nc1sc(=S)n(C)c1C | 1.2
CC(=O)NNc1ncnc2c1cnn2-c1ccc(C)c(Cl)c1 | 2.2
COc1ccc(C(=O)N/C(=C\c2ccccc2)C(=O)NC(CC(C)C)C(=O)O)cc1 (configuration not stated) | 1.1
CCN(CC)c1ccc(C=Nc2ccc(N(C)C)cc2)c(O)c1 | 2.3

Compound | activation fold
COc1ccc(Cl)cc1NC(=O)CN1CCC(n2nnc3ccccc32)CC1 | 1.1
COc1ccc(C(C)=O)c(Oc2nc(CN3CCOCC3)nc3scc(-c4cccs4)c23)c1 | 1
S=C(NCCCn1ccnc1)Nc1ccc(Cl)cc1Cl | 1
O=C(CN1CCOCC1)NCCC12CC3CC(CC(C3)C1)C2 | 1.2
CCNC(=S)NNC(=O)c1cc(C)nc2ccccc12 | 1.7
CCc1ccc(CNC(=O)Cn2nc(-c3ccccc3)ccc2=O)cc1 | 1
Cc1cccc(C)c1NC(=O)C1(N(Cc2ccco2)C(=O)c2ccccn2)CCCC1 | 1
Cc1cccc(NCc2nc(-c3ccccc3)no2)c1 | 1.1
Cn1c(=O)c2c(nc(NCc3ccco3)n2C)n(C)c1=O | 1.1
C=CCNC(=S)NNC(=O)C(CCCC)CC(C)O (configuration not stated) | 1.7
COc1cccc(C(=O)NNC(=O)c2ccccc2-n2cccc2)c1 | 1.3
Cc1nn(CC(=O)NC2C(=O)N3C(C(=O)O)=C(CSc4nnnn4C)CSC23)cc1Br (configuration not stated) | 1.2
COc1ccccc1CC(Cc1nc2ccccc2[nH]1)c1nc2ccccc2[nH]1 (configuration not stated) | 2.8
CCN(CC)c1ccc(C=Nc2ccc(C)cc2)c(O)c1 | 0.9
Cc1c(Cl)c(C(=O)NNC(=S)Nc2ccc(F)cc2)nn1C | 2.7
Fc1ccc(C2CC(c3ccc(F)cc3)n3ncnc3N2)cc1 (configuration not stated) | 1.1
COc1ccc(/C=C2\SC(=O)N(CC(=O)NNC(=O)c3ccccc3O)C2=O)cc1OC | 2.4
Cc1cc(N2CCCCC2)nc(N)n1 | 1.1
O=C(CN1C(=O)S/C(=C\c2ccccc2)C1=O)NNC(=O)c1ccccc1O | 2.2
CC(=O)NC(=S)Nc1ccc(NC(=O)COc2ccc(C(C)C)cc2)cc1 | 1
Cc1c(-n2cccc2C=O)cccc1[N+](=O)[O-] | 1.6
O=S(=O)(Nc1ccc2c(c1)OCO2)c1ccccc1 | 1.1
COc1cccc(-c2nnc(Nc3nc4c(F)cccc4s3)o2)c1 | 1.7
CCOCCCNC(=O)CCC(=O)NNc1nc2ccccc2c2nc(-c3ccccc3)nn12 | 2.1
OC(Cn1ccnc1)c1ccc(Cl)cc1Cl (configuration not stated) | 1
CNC(=S)NNC(=O)c1ccc2c(c1)OCO2 | 1.6

Compound | activation fold
COc1ccccc1CNC(=O)Cc1ccc(Br)cc1 | 1.2
O=C(CCN1C(=O)/C(=C\c2ccccc2)SC1=S)NNC(=O)c1cccnc1 | 1.6
CNC(=S)NC1CC2CCCC(C1)N2Cc1ccc(C)cc1 (configuration not stated) | 1.1
O=C(O)c1ccc(CNC(=O)c2ccc(C(F)(F)F)cc2)cc1 | 1
Cn1c(N/N=C2\CCCc3ccccc32)nc2c1c(=O)n(Cc1ccccc1)c(=O)n2C | 2.9
COc1cc(OC)cc(-c2nnc(Nc3nc4c(F)cccc4s3)o2)c1 | 1.2
N=c1c2c(-c3ccccc3)c(-c3ccccc3)n(Cc3ccco3)c2ncn1CCCn1ccnc1 | 2.7
CCOC(=O)C1(Cc2cccc(OC)c2)CCN(Cc2cnc(C)s2)CC1 | 1
COCCNC(=S)N/N=C(\C)c1ccccc1F | 1
COc1ccc(CN2CCNC(=O)C2CC(=O)NCc2ccc(C)s2)c(OC)c1 (configuration not stated) | 1.1
CN(C)CCNC(=O)c1ccc(-c2nn(C)c(=O)c3ccccc23)cc1 | 1.1
Clc1ccc(OCCn2ccnc2)c(Cl)c1 | 1
Cc1ccc(NC(=O)c2cccc(S(C)(=O)=O)c2)cc1 | 1.1
Cn1cc(Cl)c(C(=O)NC2CCCC2)n1 | 1.1
Cc1sc2nc(-c3ccccn3)[nH]c(=O)c2c1-c1ccccc1 | 1.4
Cn1nc(CC(=O)NC2CCCCCC2)c2ccccc2c1=O | 1.1
CC(C)C(=O)NNC(=O)c1ccccn1 | 1.2
Cc1cccc(-c2nsc(SCC(=O)N3CCCC3)n2)c1 | 1.1
Cc1cc([N+](=O)[O-])nn1CC(=O)Nc1ccc(F)cc1 | 1.1
CCOc1ccccc1-c1c2cc(O)c(=O)cc-2oc2cc(O)c(O)cc12 | 0.6
Cc1cc(NC(=O)CN2CCN(C)CC2)no1 | 1.1
COc1ccc2[nH]c(=O)c(CN(CCN3CCCC3)C(=O)Nc3ccccc3Cl)cc2c1 | 1.1
COc1ccc2nc(C)cc(SCC(=O)NNC(=O)COc3ccc(C)cc3)c2c1 | 1.1
COC(=O)C1=C(C)N=C2SC(C#N)=C(N)N2C1c1ccc(OC)cc1 (configuration not stated) | 1
